Compounds with a hit are over-represented: about 3.4% of the library has one in this group of screens.
TWEAK-Fn14 inh: TWEAK-Fn14 signaling inhibition. TWEAK-stimulated Fn14 reporter cells, luciferase luminescence, 8 h. inhibition, % at 10 µM. 2% of 360,000 active; in the data active = inhibition above about 50%
Shn3 3UTR inh: Schnurri-3 reporter inhibition in Clone20 osteoblasts; Clone20 osteoblast Shn3 3'UTR firefly luciferase, 24 h; inhibition, % at 12.5 µM; 0.52% of 360,000 active;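 active = mean inhibition of at least 75% with every replicate also reaching 75%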;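 note: 0% = median of neutral control wells and 100% = pilot-screen positive control compound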
TROY signal inh: blocks TROY-dependent signaling in reporter cells. Q293 LMP1-TROYcd NF-kB luciferase reporter, 4 h. inhibition, % at 10 µM. 0.98% of 360,000 active;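 active = compounds whose plate-normalised and pattern-corrected inhibition of the luciferase reporter signal at the single screening dose is 50% or more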
EBV LMP1 NFkB: Epstein-Barr LMP1 NF-kappaB reporter inhibition; inhibition, % at 12.5 µM; 0.69% of 350,000 active; LMP1-induced NF-kappaB luciferase reporter cells, luminescence; in the data active = inhibition above about 41%;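 note: 0% = neutral control wells and 100% = reference inhibitor control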
HIF-2a inh: HIF-2a inhibition | 786-0 RCC cells HIF-2a reporter, luciferase luminescence, overnight | inhibition, % at 18.8 µM | 0.72% of 360,000 active | AID 624352;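 active = inhibition of the luminescence signal of 40% or more relative to plate controls, in a single-dose primary screen at 18.75 µM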
MITF TRPM1 inh: MITF TRPM1 promoter inhibition in SK-MEL-5 cells; SK-MEL-5 TRPM1 promoter luciferase, 24 h; 0.83% of 330,000 active; inhibition, % at 12.5 µM;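 active = mean inhibition across replicates of 60% or more, whatever share of single replicates reaches that level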
An asterisk follows results filed as active.

Results for COc1ccccc1N(CC1CO1)S(=O)(=O)c1ccc(C)cc1 (stereo unspecified) ?
TWEAK-Fn14 inh: 5; Shn3 3UTR inh: -15; TROY signal inh: -9; EBV LMP1 NFkB: 0; HIF-2a inh: 6; MITF TRPM1 inh: 10

What do the screens show for `C/C(=C/CCC(C)[C@H]1CC[C@@]2(C)C3=C(CC[C@]12C)[C@@]1(C)CCC(=O)C(C)(C)[C@@H]1CC3)C(=O)O` (stereo partly specified)?
TWEAK-Fn14 inh: 10; Shn3 3UTR inh: 3; TROY signal inh: 53*; EBV LMP1 NFkB: -6; HIF-2a inh: 12; MITF TRPM1 inh: -12

What do the screens show for `O=[N+]([O-])c1cccc(S(=O)(=O)Nc2nc3ccccc3nc2Nc2cccc(S(=O)(=O)N3CCCCC3)c2)c1`?
TWEAK-Fn14 inh: 86*; Shn3 3UTR inh: 25; TROY signal inh: 71*; EBV LMP1 NFkB: 28; HIF-2a inh: 56*; MITF TRPM1 inh: 34

Results for CC1(C)C[C@H]2C3=CCC4[C@@]5(C)CC[C@H](O[C@@H]6O[C@H](C(=O)O)[C@@H](O)[C@H](O)[C@H]6O)[C@@](C)(CO)C5CC[C@@]4(C)[C@]3(C)C[C@H](O)[C@@]2(CO)[C@@H](O)[C@@H]1O (stereo partly specified) ?
TWEAK-Fn14 inh: 5; Shn3 3UTR inh: 5; TROY signal inh: 57*; EBV LMP1 NFkB: 6; HIF-2a inh: 14; MITF TRPM1 inh: -1

What do the screens show for `CCCc1nnc(NC(=O)C(=O)NCCN(CC)CC)s1`?
TWEAK-Fn14 inh: 19; Shn3 3UTR inh: -8; TROY signal inh: 54*; EBV LMP1 NFkB: -2; HIF-2a inh: 8; MITF TRPM1 inh: -3

How did O=c1c2ccccc2nc2c3ccccc3cnn12 do in these assays?
TWEAK-Fn14 inh: -38; Shn3 3UTR inh: -14; TROY signal inh: -100; EBV LMP1 NFkB: -29; HIF-2a inh: -283; MITF TRPM1 inh: -46

How did CCCCCCOC(=O)Cc1c(C)nc(N)[nH]c1=O do in these assays?
TWEAK-Fn14 inh: 56*; Shn3 3UTR inh: -6; TROY signal inh: -8; EBV LMP1 NFkB: -3; HIF-2a inh: 12; MITF TRPM1 inh: -4

Results for C=CCC[C@@H](Cc1ccc(F)cc1)C(=O)OC[C@@H](Cc1c[nH]c2ccccc12)NC(=O)[C@H](CC=C)CC(=O)N(CCO)Cc1ccccc1 ?
TWEAK-Fn14 inh: 58*; Shn3 3UTR inh: 50; TROY signal inh: 33; EBV LMP1 NFkB: 9; HIF-2a inh: 6; MITF TRPM1 inh: 10

Results for COc1cc(OC)cc(C(=O)NNC(=O)c2ccc3ccccc3n2)c1 ?
TWEAK-Fn14 inh: 37; Shn3 3UTR inh: 9; TROY signal inh: 57*; EBV LMP1 NFkB: 13; HIF-2a inh: -16; MITF TRPM1 inh: 51

Results for Cc1ccc(NC(=O)CN2C(=O)NC(Cc3c[nH]c4ccccc34)C2=O)cc1 (stereo unspecified) ?
TWEAK-Fn14 inh: 0; Shn3 3UTR inh: -3; TROY signal inh: 13; EBV LMP1 NFkB: -5; HIF-2a inh: 16; MITF TRPM1 inh: 17

Results for c1coc(CN(Cc2cccs2)Cc2nnnn2C2CCCCC2)c1 ?
TWEAK-Fn14 inh: 51*; Shn3 3UTR inh: 6; TROY signal inh: 10; EBV LMP1 NFkB: -9; HIF-2a inh: -9; MITF TRPM1 inh: 8

What do the screens show for `CCn1c2ccccc2c2cc(/C=N/NC(=O)c3cccc(C)c3)ccc21`?
TWEAK-Fn14 inh: 7; Shn3 3UTR inh: 1; TROY signal inh: 23; EBV LMP1 NFkB: 88*; HIF-2a inh: 5; MITF TRPM1 inh: 13

How did Cc1noc(C)c1C(=O)N1CCC1(C)C(=O)NS(=O)(=O)c1cccc(Cl)c1 (stereo unspecified) do in these assays?
TWEAK-Fn14 inh: -8; Shn3 3UTR inh: -13; TROY signal inh: -2; HIF-2a inh: -5

What do the screens show for `Cc1onc(-c2ccccc2Cl)c1C(=O)Nc1cccc(S(=O)(=O)NC2=NCCC2)c1`?
TWEAK-Fn14 inh: -2; Shn3 3UTR inh: -2; TROY signal inh: 10; EBV LMP1 NFkB: 4; HIF-2a inh: 5; MITF TRPM1 inh: 2

Results for CCOC(=O)c1c(C)[nH]c(C(=O)OCCOc2ccccc2C)c1C ?
TWEAK-Fn14 inh: 27; Shn3 3UTR inh: -75; TROY signal inh: 55*; EBV LMP1 NFkB: 24; HIF-2a inh: -228; MITF TRPM1 inh: -71

What do the screens show for `CC(=O)N1CCN(c2ccc(NC(=O)c3ccc(C(C)(C)C)cc3)cc2)CC1`?
TWEAK-Fn14 inh: 20; Shn3 3UTR inh: 8; TROY signal inh: 52*; EBV LMP1 NFkB: 3; HIF-2a inh: -93; MITF TRPM1 inh: -28

How did COC(=O)c1ccc(Nc2cc(C)nc3ccc(C)cc23)cc1 do in these assays?
TWEAK-Fn14 inh: -16; Shn3 3UTR inh: 7; TROY signal inh: -25; EBV LMP1 NFkB: 1; HIF-2a inh: 19; MITF TRPM1 inh: 76*

What do the screens show for `COc1ccc(C(=O)Nc2ccccc2C(=O)Nc2ccc(C(=O)O)cc2)cc1`?
TWEAK-Fn14 inh: 81*; Shn3 3UTR inh: -8; TROY signal inh: 1; EBV LMP1 NFkB: 5; HIF-2a inh: -26; MITF TRPM1 inh: -3

What do the screens show for `Cc1ccc(NS(=O)(=O)c2ccc(C(=O)OCC(=O)NCC3CCCO3)cc2)cc1` (stereo unspecified)?
TWEAK-Fn14 inh: -1; Shn3 3UTR inh: 1; TROY signal inh: 3; EBV LMP1 NFkB: -17; HIF-2a inh: 1; MITF TRPM1 inh: 8

How did CC(C)CC1NC(=O)c2cc3ccccc3cc2-n2c1nc1cc(Cl)ccc1c2=O (stereo unspecified) do in these assays?
TWEAK-Fn14 inh: 19; Shn3 3UTR inh: 66; TROY signal inh: 23; EBV LMP1 NFkB: 1; HIF-2a inh: 28

Results for Clc1ccc(OCc2nnc3n2N=C(c2ccc4c(c2)OCCO4)CS3)c(Cl)c1 ?
TWEAK-Fn14 inh: 53*; Shn3 3UTR inh: 42; TROY signal inh: 60*; EBV LMP1 NFkB: 12; HIF-2a inh: 11; MITF TRPM1 inh: 3

How did N#Cc1ccc(Nc2nc(-c3ccc(O)cc3O)cs2)cc1C(F)(F)F do in these assays?
TWEAK-Fn14 inh: 86*; Shn3 3UTR inh: 12; TROY signal inh: 67*; EBV LMP1 NFkB: 6; HIF-2a inh: -59; MITF TRPM1 inh: -11

What do the screens show for `O=C(Nc1ccc2c(c1)OCCO2)c1ccc(Cl)c(Cl)c1`?
TWEAK-Fn14 inh: -1; Shn3 3UTR inh: -59; TROY signal inh: -24; EBV LMP1 NFkB: -43; HIF-2a inh: -270; MITF TRPM1 inh: -61

What do the screens show for `CC(=O)Oc1cc2cccc(OC(C)=O)c(=O)c2c(OC(C)=O)c1OC(C)=O`?
TWEAK-Fn14 inh: 84*; Shn3 3UTR inh: 54; TROY signal inh: 34; EBV LMP1 NFkB: 7; HIF-2a inh: 16; MITF TRPM1 inh: 21

What do the screens show for `Cc1nc(C(F)(F)F)ccc1C(=O)N1CCCC(C(=O)O)CC1` (stereo unspecified)?
TWEAK-Fn14 inh: 5; Shn3 3UTR inh: -2; TROY signal inh: -11; HIF-2a inh: 16

How did NC1=NS(=O)(=O)NC1c1cccc(Cl)c1 (stereo unspecified) do in these assays?
TWEAK-Fn14 inh: 82*; Shn3 3UTR inh: 0; TROY signal inh: 1; EBV LMP1 NFkB: 3; HIF-2a inh: 16; MITF TRPM1 inh: 10

How did O=C(Nc1ccccc1)c1ccc(S(=O)(=O)NCC2CCCO2)cc1 (stereo unspecified) do in these assays?
TWEAK-Fn14 inh: 12; Shn3 3UTR inh: -6; TROY signal inh: -13; EBV LMP1 NFkB: 5; HIF-2a inh: -57; MITF TRPM1 inh: 6

Results for Cc1cccc(NC(=O)CCNS(=O)(=O)c2ccc(Cl)cc2)c1 ?
TWEAK-Fn14 inh: 8; Shn3 3UTR inh: -6; TROY signal inh: -8; EBV LMP1 NFkB: 4; HIF-2a inh: 9
